# 697 NFkB inh – inhibitors of the PMA/ionomycin-induced NF-kB reporter in 697 B cells | 697 B-cell NF-kB luciferase reporter, 16 h | AID 435022 | hit rate 0.33% among 330,000 | inhibition, % at 4 µM; in the data active means inhibition above about 35%
# esBAF inh – SWI/SNF esBAF complex inhibition; mouse ES cells, Bmi1-luciferase knock-in reporter, 24 h; 100% = twice the neutral-well signal; reporter increase, % at 12.5 µM; hit rate 2% among 350,000; in the data active means activation above about 40%;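 further: 0% = median of the plate's neutral control wells and 100% = double that signal; a rise in the Bmi1 reporter signal indicates esBAF inhibition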
# Gli-Sufu antag – Gli-Sufu pathway antagonism; Sufu-KO-LIGHT fibroblasts, Gli luciferase reporter luminescence; inhibition, % at 5 µM; hit rate 0.74% among 340,000; AID 588413;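 active means inhibition above about 55%, limit read from the data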;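 further: 0% = DMSO-treated cells and 100% = wells with medium but no cells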
# Jurkat NFkB inh – inhibitors of the PMA/ionomycin-induced NF-kB reporter in Jurkat cells; PMA/ionomycin-induced NF-kB luciferase reporter, luminescence; inhibition, % at 4 µM; hit rate 0.53% among 330,000; in the data active means inhibition above about 50%
# SMARCA2 activ – SMARCA2 function activation, primary screen; MG213 cells, MMTV-luciferase reporter, dexamethasone, overnight; activation, % at 9.1 µM; hit rate 1% among 370,000; in the data active means activation above about 7.8%;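 further: 0% = vehicle wells and 100% = reference activator wells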
# SMARCA2 conf – confirmation of SMARCA2 (BRM) function activators | shares compounds with SMARCA2 activ | MG213 cells, MMTV-luciferase with dexamethasone, luminescence, overnight; MG213 cells expressing E1A, Rb sequestered; DMSO wells 0%, reference activator 100% | activation, % at 9.1 µM | hit rate 30% among 3,500;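 active means activation above its plate's cutoff, the mean activation of tested wells plus 3 SD, cut at about 7.9% in these data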
# GAL4-VP16 Luc – GAL4-VP16 reporter activation counter-screen | shares compounds with SMARCA2 activ | HEK293 GAL4-VP16 pG5luc reporter, luciferase luminescence; scaled: DMSO wells 0%, SAHA wells 100% | activation, % at 9.1 µM | hit rate 41% among 3,500;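 active means activation above the solvent-only control well mean plus 3 SD, averaged across control plates, cut at about 5.2% in these data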
# Starred values were filed as active, the others as inactive; / = no result given. Hits are enriched below; roughly 3.3% of the tested compounds scored in any of these assays.
SMILES,697 NFkB inh,esBAF inh,Gli-Sufu antag,Jurkat NFkB inh,SMARCA2 activ,SMARCA2 conf,GAL4-VP16 Luc
CSc1oc(-c2ccco2)nc1S(=O)(=O)c1ccc(C)cc1,8.6,-7.7,-21.4,-1.0,9.2*,0.4,1.1
CCOC(=O)C(=CNCC(=O)O)C(=O)OCC,6.1,-1.0,6.8,-3.0,11.1*,-1.8,-0.3
Cc1nc2cc(-c3ccc(Cl)cc3)nn2c(NCCN(C)C)c1C,-72.8,/,-8.7,-49.0,9.9*,18.6*,7.9*
CCCNC(=O)N1C[C@@H]2[C@H](c3ccccc31)[C@H](CO)N2Cc1ccc(F)cc1,/,-7.3,/,/,/,/,/
c1coc(-c2nnc(NC3=NCCC3)o2)c1,-47.1,15.5,24.0,-49.9,8.8*,3.1,5.4*
O=C(C[C@H]1CC[C@@H]2[C@H](COC[C@H](O)CN2C(=O)C2CCOCC2)O1)NCc1ccncc1,/,-0.9,/,/,/,/,/
Cn1c(N)c(C(=O)COC(=O)c2cc(S(=O)(=O)N3CCOCC3)ccc2F)c(=O)n(C)c1=O,21.4,5.2,22.9,9.8,36.6*,9.9*,0.4
CCC(C)Nc1nc(C)nc2c1nnn2Cc1ccccc1 (configuration not stated),/,/,/,/,8.0*,5.5,0.9
COCCNC(=O)C(=O)N/N=C/c1ccccc1C(F)(F)F,16.5,/,4.6,1.8,11.3*,0.1,2.1
CS(=O)(=O)N1[C@H](C#N)[C@H](c2ccc(C#CC3CCCCC3)cc2)[C@H]1CO,/,0.5,/,/,/,/,/
COc1ccccc1C(=O)NCCC(=O)NC1CCCCC1C (configuration not stated),-2.1,-4.1,-8.4,9.2,-1.0,/,/
COc1ccc(C2NC(=O)NC(C)=C2C(=O)OCc2ccccc2)cc1 (configuration not stated),-3.2,-3.0,16.3,5.6,13.6*,4.3,0.6
CC(=O)c1cccc(NC(=S)NC(=O)C(C)C)c1,4.8,3.3,-6.4,-9.0,8.7*,-1.1,-0.5
CCCNC(=O)C[C@@H]1CC[C@@H]2[C@H](COC[C@@H](O)CN2C(=O)Nc2ccc3c(c2)OCO3)O1,/,8.3,/,/,/,/,/
CC(C#N)(Cc1ccccc1)Nc1ccccc1 (configuration not stated),5.0,/,1.4,1.8,10.2*,-1.6,-0.7
O=C(C[C@@H]1C=C[C@H](NC(=O)Nc2ccccc2)[C@H](CO)O1)NCc1ccccn1,/,0.6,/,/,/,/,/
CCCCNc1c(-c2ccc(SC(C)CC)cc2)nc2ccccn12 (configuration not stated),-102.1,-18.8,-19.8,-133.1,1.1,/,/
O=C(/C=C/c1ccc([N+](=O)[O-])s1)N1CCCC1,0.9,/,5.6,10.2,0.1,/,/
Cc1cccc(Sc2ccc([N+](=O)[O-])cc2[N+](=O)[O-])n1,-3.4,/,-3.2,-10.9,0.1,/,/
CC(=O)Nc1ccc(-c2csc(Nc3ncccn3)n2)cc1,-111.8,20.1,-67.4,-117.5,0.1,/,/
C=CCN1C(=O)[C@@H](CC(=O)NCCCN2CCCC2=O)[C@]2(C(=O)OC)CCCCC=C12,/,/,/,/,8.7*,-0.5,-1.7
COC(=O)[C@H]1Cc2c([nH]c3ccccc23)[C@H](c2ccccc2)N1,2.8,-0.1,4.7,-6.1,-0.8,/,/
Cc1ccnc(NC(=O)c2cccc3ccccc23)c1,4.1,/,-23.9,-8.5,10.8*,2.6,2.1
CC(c1ccc(F)cc1)n1cc(C(=O)NCc2ccccn2)nn1 (configuration not stated),17.0,-11.4,-6.4,-6.8,0.6,/,/
CCN(CC)CCn1c(=S)[nH]c2cc3c(cc2c1=O)OCO3,-7.2,-3.8,-8.0,2.7,8.7*,3.1,0.1
SMILES,697 NFkB inh,esBAF inh,Gli-Sufu antag,Jurkat NFkB inh,SMARCA2 activ,SMARCA2 conf,GAL4-VP16 Luc
O=C(Cc1ccccc1[N+](=O)[O-])c1ccc2c(c1)OCO2,/,/,-47.8,/,11.2*,3.6,3.0
O=C(C[C@H]1CC[C@@H]2[C@H](COC[C@@H](O)CN2C(=O)c2ccccn2)O1)N1CCN(c2ccccc2)CC1,/,-1.4,/,/,/,/,/
Cc1cc(C(=O)CN2C(=O)NC3(CCCC3)C2=O)c(C)n1-c1ccc2c(c1)OCO2,-4.4,/,-27.5,-3.9,9.4*,-2.3,1.7
O=Cc1cnc(N2CCCCC2)s1,-5.4,/,-1.7,-18.0,3.7,/,/
CCN(CC)C(=O)Cn1cc(C(=O)C(=O)NCCCN2CCOCC2)c2ccccc21,1.8,-5.5,4.6,0.5,0.1,/,/
O=C(O/N=C1\CCCc2ccccc21)c1ccc(F)cc1,21.5,-0.7,-8.2,-1.7,9.7*,4.6,-1.2
COc1cc(C(=O)NCC(=O)NCCCSc2ccccc2)cc(OC)c1OC,5.3,-3.4,1.0,-7.2,8.0*,0.1,-0.3
c1ccc2c(c1)COc1c3ncccc3nn1-2,/,50.3*,/,/,13.1*,8.2*,8.4*
COc1ccccc1-c1ccc(Nc2ccc(C(=O)N3CCOCC3)cc2)nn1,5.5,9.2,-11.8,-8.2,1.1,/,/
CCC(=O)N1C[C@@H](C)[C@@H](OC)CN(C)C(=O)c2ccc(NC(=O)c3cc(C)on3)cc2OC[C@@H]1C,/,-4.5,/,/,/,/,/
NNC(=O)[C@@H]1C[C@@H]1c1ccccc1,2.5,-15.3,-5.2,3.8,-2.1,/,/
CC(=O)Nc1ccc2c(c1)-c1ccc(F)cc1C2,/,/,-17.0,/,-0.1,/,/
Cc1cc(C)c(S(=O)(=O)c2cccc(Cl)c2)c(=O)[nH]1,10.4,1.0,-2.8,8.8,11.1*,-3.4,0.0
C[C@H]1CN([C@@H](C)CO)S(=O)(=O)c2ccc(C#CCN(C)C)cc2O[C@@H]1CN(C)Cc1ccccn1,/,-3.1,/,/,/,/,/
O=C(Oc1cccc(-c2cnc3ccccc3n2)c1)c1ccco1,-101.0,15.3,-6.3,-90.2,10.1*,8.7*,13.1*
COc1ccc(CN2C[C@@H](O)COC[C@@H]3O[C@@H](CC(=O)N4CCc5ccccc5C4)CC[C@H]32)cc1,/,18.4,/,/,/,/,/
C[C@@H]1CN([C@H](C)CO)C(=O)c2cc(NC(=O)Nc3ccc4c(c3)OCO4)ccc2O[C@@H](C)CCCCO[C@H]1CN(C)C(=O)Cc1ccccc1,/,0.8,/,/,/,/,/
Cc1ccc(CNC(=O)C2CCC(=O)N(C3CCCC3)C2)c(F)c1F (configuration not stated),-0.2,1.1,0.8,16.5,9.7*,-2.4,0.2
COc1ccc2nc(C)cc(N/N=C/c3cccc(OC)c3O)c2c1,1.3,-3.0,19.0,-22.5,27.0*,19.9*,2.0
Cc1ccc(OCC(O)CN2CCOCC2)c(C)c1 (configuration not stated),11.1,6.4,-14.8,-28.5,8.3*,-2.2,0.9

# High-throughput results (PubChem)
